# Where “and” joins values, the source holds several entries; their conditions need not be identical. Equal entries are not always repeated. Screen size: about 360,000 compounds; about 11,000 (3.1%) were called active. Rule as the data show it: active = activity change below about -30%; inactive = the rest. This excerpt belongs to a sample that is enriched for actives. Where a structure was tested more than once in an assay, its records may differ in their call.
# Target: D(1A) dopamine receptor (Homo sapiens) (UniProt P21728)
# Assay: Antagonist of Human D 1 Dopamine Receptor: qHTS
# Settings: HEK293 TREx D1 cells, calcium flux, dopamine EC80; at 10 µM; stronger effect = lower value
# From the text: Dopamine receptors (DARs) are involved in the etiology and/or therapy of a number of neuropsychiatric and endocrine disorders. For instance, all receptor-based antiparkinsonian drugs work via stimulating the […] DAR subtype whereas all FDA-approved antipsychotic agents are antagonists of this receptor. […] There are three different types of allosteric modulators that we are seeking, two of which will stimulate or augment receptor signaling, allosteric agonists and potentiators, while the third, allosteric antagonists, will attenuate receptor signaling. The present primary screening assay measures compound antagonism after an EC80 addition of dopamine by tracking calcium flux in a […], inducible Hek293 Trex D1 cell line. NIH Chemical Genomics Center [NCGC] NIH Molecular Libraries Probe Centers Network [MLPCN] MLPCN Grant: NS064831-01 Assay Submitter (PI): David Sibley
# Freshly passaged cells are plated in 1536 well black, clear bottom plates at a density of 4000 cells/well in 3 ul of complete media containing 1x tetracycline inducer. After an overnight incubation at 30 C in 5% CO2, cells are loaded with 2 ul of the no wash Calcium Assay Kit (ABD Bioquest) and incubated at room temperature for 30 to 90 minutes. Agonist read: A 10 cycle (1 second/cycle) baseline measurement is taken and then the FDSS online 1536 pintool delivers 23 nl of compound library (as well as dopamine controls) to the plate. The plate is measured for kinetically at 1 cycle/sec for 180 seconds. Following the 180 second read, 1 ul of an EC80 (negative modulation assay) is delivered by an onboard pipette head. Measurements are taken kinetically for an additional 180 seconds.
# % is scaled to controls: 0 for no effect and ±100 for the full control effect.
# D(1A) dopamine receptor (Homo sapiens), sequence (P21728 whole entry, looked up): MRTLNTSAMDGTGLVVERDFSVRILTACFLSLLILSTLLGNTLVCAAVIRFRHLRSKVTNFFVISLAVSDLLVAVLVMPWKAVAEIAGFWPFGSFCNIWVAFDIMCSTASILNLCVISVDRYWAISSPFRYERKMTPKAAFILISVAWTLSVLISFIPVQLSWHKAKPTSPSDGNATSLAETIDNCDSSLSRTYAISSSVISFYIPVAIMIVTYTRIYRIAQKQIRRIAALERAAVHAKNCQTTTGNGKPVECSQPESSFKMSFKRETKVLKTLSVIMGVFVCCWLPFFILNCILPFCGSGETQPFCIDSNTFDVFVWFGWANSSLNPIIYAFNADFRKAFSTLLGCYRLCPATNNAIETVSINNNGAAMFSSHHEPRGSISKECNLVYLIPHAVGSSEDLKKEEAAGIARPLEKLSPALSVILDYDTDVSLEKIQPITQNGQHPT
row,Compound,"activity change, negative = inhibition"
1,Fc1ccc(CN2CCc3nc(Nc4ccccc4)ncc3C2)cc1F,5.84% (inactive)
2,Oc1ccccc1-c1nc(/C=C/c2ccc(F)cc2)no1,3.54% (inactive)
3,CCOc1ncccc1C(=O)NCCc1ccc(OC)cc1,8.92% (inactive)
4,CC1CN(CCOc2ccccc2[N+](=O)[O-])CC(C)O1 (stereo not given),-11.6% (inactive)
5,CC(CNc1ccc([N+](=O)[O-])cc1)NC(=O)c1ccccc1Br (stereo not given),-2.12% (inactive)
6,COc1ccc(-c2onc(C)c2C)cc1S(=O)(=O)NCc1cccs1,-23.8% (inactive)
7,Cc1ccc(NC(=O)c2ccn(C(=O)Nc3ccccc3)n2)c(C)c1,4.19% (inactive)
8,Cc1cccc2c1-c1sc(C(=O)Nc3ccc(F)cc3F)cc1CO2,-14.5% (inactive)
9,Cc1ccc(Cn2ncc3c4sc(C)cc4n(C)c3c2=O)c(C)c1,7.1% (inactive)
10,COc1cc(-c2noc(-c3ccc(N4CCCC4)c([N+](=O)[O-])c3)n2)cc(OC)c1OC,-3.41% (inactive)
11,COC(=O)c1sc(-c2ccc(C(C)(C)C)cc2)cc1NC(=O)/C=C/C(=O)O,-37% (active)
12,COC(=O)c1cccc(Cn2nnc3sc4c(c3c2=O)CCC(C(C)(C)C)C4)c1 (stereo not given),7.77% (inactive)
13,Cc1ccc(C(=O)N2CCc3cc(CNC(=O)c4ccc(Br)cc4)ccc32)cc1,3.02% (inactive)
14,O=C(Cc1ccc(F)cc1)N1CCN=C1SCc1cccc([N+](=O)[O-])c1,-1.86% (inactive)
15,CC(=O)c1ccc(NC(=O)c2nc(-c3ccc(C)cc3)n3c2CCCCC3)cc1,-2.03% (inactive)
16,Cc1ccc(S(=O)(=O)n2nc(-c3ccc(Cl)cc3)nc2NCc2ccccc2)cc1,-3.44% (inactive)
17,COc1ccccc1NC(=O)CSc1oc(-c2ccco2)nc1S(=O)(=O)c1ccc(Br)cc1,-50.6% (active)
18,CCOc1ccc(CNCCSc2nnnn2C)cc1,-2.56% (inactive)
19,Cc1cc(C)cc(NS(=O)(=O)c2ccc(-c3cc(C)no3)s2)c1,-9.8% (inactive)
20,CCN1CCCC1CNC(=O)c1cc2c(=O)n(C)c3ccccc3c2n1C (stereo not given),-10.7% (inactive)
21,CC1=C(C(=O)OCC(C)C)C(c2ccc(OCc3ccccc3)cc2)N2C(=O)CCSC2=N1 (stereo not given),4.42% (inactive)
22,CCC(=O)N1CCc2cc(S(=O)(=O)NC(C(=O)NCCc3ccc(C)cc3)C(C)C)ccc21 (stereo not given),14.4% (inactive)

row,Compound,"activity change, negative = inhibition"
1,CCOC(=O)N1CCN(S(=O)(=O)c2ccc(Br)cc2)CC1,-1.63% (inactive)
2,O=C(NCCc1ccc(Cl)cc1Cl)c1cc([N+](=O)[O-])c[nH]c1=O,-1.06% (inactive)
3,Fc1ccc(Cn2nnnc2C(c2cccs2)N2CCCCCC2)cc1 (stereo not given),-36.7% (active)
4,COc1ccc(S(=O)(=O)NC(C)C(=O)N2CCCCCC2)cc1 (stereo not given),6.5% (inactive)
5,CC(C)n1ncc2c(C(=O)NCc3ccccc3CN(C)C)cc(C3CC3)nc21,-37.6% (active)
6,COc1ccc(N2CCN(S(=O)(=O)CCNC(=O)C(c3ccccc3)c3ccccc3)CC2)cc1,-1.95% (inactive)
7,COc1ccc(S(=O)(=O)n2cnc3ccccc32)c(C)c1,-34% (active)
8,O=C(NCCCN1CCOCC1)c1ccccc1NS(=O)(=O)c1ccc(Br)cc1,-0.557% (inactive)
9,Cc1ccc(CNC(=O)Cn2c(=O)ccc3cc(S(=O)(=O)N4CCCC4)ccc32)cc1,3.17% (inactive)
10,COc1cccc(NC(=O)CSc2cc(=O)n(C)c3ccc(Cl)cc23)c1,-17.9% (inactive)
11,CC(=O)c1ccc(N2CCN(C(=O)CCc3ccccc3)CC2)cc1,3.26% (inactive)
12,O=C(Nc1nncs1)c1cccc(S(=O)(=O)N2CCCCC2)c1,5.14% (inactive)
13,Cc1sc(C2C(C#N)=C(N)N(c3cccc(Cl)c3)C3=C2C(=O)CCC3)cc1CN1CCOCC1 (stereo not given),-16.8% (inactive)
14,O=C(C1=C(O)C(=O)N(Cc2ccccc2)C1c1ccco1)c1ccco1 (stereo not given),-36.2% (active)
15,O=C(CCC(=O)N1CC2CCCN2c2ccccc21)NCc1ccccc1Cl (stereo not given),-15.4% (inactive)
16,CCCCC(=O)OC1=CN(Cc2ccccc2)S(=O)(=O)c2ccccc21,-18.6% (inactive)
17,Cc1ccc(OCc2nc(C#N)c(N3CCCC3)o2)cc1,-1.06% (inactive)
18,O=C(CSc1nccn1-c1ccc(F)cc1)Nc1cccc2ccccc12,43.1% (inactive)
19,Cc1cccc(-n2ncc(C(=O)N3CCc4ccccc4C3)c2C2CCN(C(=O)OC(C)(C)C)CC2)c1,7.17% (inactive)
20,CN(Cc1ccccc1)C(=O)c1cccc(C(=O)N(C)Cc2ccccc2)c1,-2.18% (inactive)
21,COC(=O)c1ccc(NC(=O)CCc2c(C)nn(-c3ccc(N4CCCC4)nn3)c2C)cc1,-3.84% (inactive)
22,CC(C)Sc1oc(-c2cccs2)nc1S(=O)(=O)c1ccc(Cl)cc1,14.3% (inactive)

row,Compound,"activity change, negative = inhibition"
1,COc1cc(C(CC(=O)NCCC(C)C)N2Cc3ccccc3C2=O)cc(OC)c1OC (stereo not given),-5.18% (inactive)
2,CCc1ccc(CN(Cc2ccco2)C(=O)c2ccccc2Cl)cc1,-13.4% (inactive)
3,NS(=O)(=O)c1ccc2nc(NC(=O)CS(=O)(=O)c3ccc(F)cc3)sc2c1,3.05% (inactive)
4,CC(=O)N1CCCc2cc(S(=O)(=O)N3CCC(C(=O)NC4CCCCC4)CC3)ccc21,0.0767% (inactive)
5,Cc1cccc(C(=O)N2c3nc(-c4ccco4)nn3C3(CCCCC3)[C@@H]3CCCC[C@@H]32)c1,4.44% (inactive)
6,COc1cc(OC)c(N2CC(C(=O)Nc3cc(Cl)ccc3N3CCOCC3)CC2=O)cc1Cl (stereo not given),-18.4% (inactive)
7,Cc1cccc2c1cnn2C(=O)CCC(=O)NC1CCCCC1,11.5% (inactive)
8,COC(=O)CN1C(=O)CSc2ccc(S(=O)(=O)Nc3cc(C)ccc3C)cc21,7.51% (inactive)
9,CCc1ccccc1N1C(=O)CN(S(=O)(=O)CC)CC1(C)C(=O)NC1CCCCC1 (stereo not given),-10.1% (inactive)
10,COCCNS(=O)(=O)c1cc(-c2nn3c(C)nnc3c3ccccc23)ccc1C,-4.16% (inactive)
11,c1ccc(-c2ccccc2OCCN2CCCCC2)cc1,8.41% (inactive)
12,C#CCOCCOCCOCCNc1nc(N2CCN(C(=O)CCCCCCCCCCNC(=O)[C@H]([C@@H](C)CC)n3cc(CCCCN=C(N)N)nn3)CC2)nc(N2CCN(C(=O)CCCCCCCCCCNC(=O)[C@H](CO)n3cc(CCCSC)nn3)CC2)n1,6.53% (inactive)
13,COc1ccccc1-c1ccnc2[nH]n(-c3ccccc3)c(=O)c12,-7.97% (inactive)
14,CCc1nn(CCCN2CCN(c3cccc(Cl)c3)CC2)c(=O)n1CCOc1ccccc1,-25.8% (inactive) and -41.5% (active)
15,CCOc1ccc(OCc2ccc(C(=O)Nc3cccc(C)n3)o2)cc1,1.17% (inactive)
16,O=C(c1ccc(Cl)cc1)n1nc(-c2cccnc2)nc1NCc1ccc(F)cc1,-16.2% (inactive)
17,CCOC(=O)c1ccccc1NC(=O)c1sc2nc(-c3ccc(F)cc3)cn2c1C,6.46% (inactive)
18,CC(C)CCN(C(=O)Nc1ccc(Cl)c(Cl)c1)C(C)c1cccs1 (stereo not given),-22.4% (inactive)
19,COc1ccc(N(CC(=O)NCCc2ccc(Cl)cc2)S(=O)(=O)c2c(C)nn(C)c2C)cc1,-19.7% (inactive)
20,COc1ccc([C@H]2CC(=O)C=C(/C=C/c3ccccc3)C2)cc1,3.37% (inactive)
21,COc1ccc(CNc2nc(-c3ccc(Cl)cc3)cc(C(F)(F)F)n2)cc1,-13.9% (inactive)
22,CCOC(=O)c1c(NC(=O)C(C)Sc2c[nH]c3ccccc23)sc2c1CCC2 (stereo not given),4.04% (inactive)

row,Compound,"activity change, negative = inhibition"
1,CCn1ccnc1CN(C)C(=O)c1cc(COc2ccc(Cl)cc2OC)on1,-3.88% (inactive)
2,CCCc1cc(C(=O)Nc2ccc(C(=O)OC)cc2)cs1,-31.2% (active)
3,COc1cccc(CN(C)CC2CCCN(CCc3ccc(Cl)cc3)C2)c1OC (stereo not given),-79.9% (active)
4,CCOC(=O)c1ccc(N2C(=O)c3n[nH]c(-c4ccco4)c3C2c2ccc(O)cc2)cc1 (stereo not given),13% (inactive)
5,CCOC(=O)c1ccc2[nH]c3c(c2c1)CCCC3NC=O (stereo not given),-2.15% (inactive)
6,COc1ccccc1Nc1c2c(nc3ccc(NC(=O)/C=C/c4cc(OC)c(OC)c(OC)c4)cc13)CCCC2,3.33% (inactive)
7,Cn1c(C(=O)N2CCC(C(=O)N3CCN(c4ccccc4)CC3)CC2)cc2sccc21,-14.6% (inactive)
8,O=C(CSc1nnc(-c2cccs2)n1Cc1ccco1)c1ccc2c(c1)OCO2,-31.7% (active)
9,COc1ccc(-c2nc3nc(C)cc(C)n3c2Nc2c(C)cccc2C)cc1,4.35% (inactive)
10,O=C(C1CCCN(S(=O)(=O)c2ccccc2)C1)N1CCN(c2ccc(F)cc2)CC1 (stereo not given),-43.7% (active)
11,OCc1ccc(OCCCOc2cccc3cccnc23)cc1,-4.17% (inactive)
12,CN1CCN(C(=O)c2ccc(NS(=O)(=O)c3ccccc3)cc2)CC1,-3.19% (inactive)
13,CCN(CC)CCC(c1ccc2c(c1)OCO2)c1c(OC)cc(OC)c2c(-c3ccccc3)cc(=O)oc12 (stereo not given),-32.2% (active)
14,NS(=O)(=O)c1ccc(CNC(=O)c2cccc(Oc3ccccc3)c2)cc1,-38.4% (active)
15,COc1ccc(OCCCn2c(C3CC(=O)N(c4ccc(F)cc4)C3)nc3ccccc32)cc1 (stereo not given),-46.1% (active)
16,Cc1ccc(C)n1-c1nnc(N2CCC(C(=O)NCc3ccc(F)cc3)CC2)s1,0.798% (inactive)
17,O=C(Nc1nnc(C2CC2)s1)C1=NN(C2CCS(=O)(=O)C2)C(=O)CC1 (stereo not given),-30.2% (active)
18,CCOC(=O)c1nnn2c3ccccc3c(=O)n(C)c12,-10.2% (inactive)
19,CCN(CC)c1ccc(NC(=O)CN2CCN(CC(=O)Nc3ccc(Cl)cc3)CC2)cc1,7.6% (inactive)
